Source: ChEMBL document CHEMBL4513216, “Probing the Open Global Health Chemical Diversity Library for Multistage-Active Starting Points for Next-Generation Antimalarials” (ACS Infect Dis, 2020)
The campaign covered roughly 69,000 compounds. About 8,600 (12%) showed an effect of 50% or more. This is one part of a sample in which strong results are shown more often than they occur.

The compounds below were run on Plasmodium berghei (assay: Screen against P. berghei liver stage (PbLuc), transformed with Luciferase, at 10uM). Conditions: tested at 10 uM.
Format: functional, HepG2

Point of comparison: `O=C(N[C@@H]1CCC[C@@H](N2CCCC2)[C@@H]1O)c1cc2ccccc2[nH]1`, INHIBITION 48.4%. Against it:
- CC(C)(N)C(=O)N1CCCC1c1cncc(Oc2ccccc2)n1 (centres undefined) — lower, 26.3%
- Cc1noc(C)c1CN1CCc2nn(C(C)C)c(=O)cc2C1 — higher, 54.4%
- CC(C)n1nc2c(cc1=O)CN(Cc1nc(-c3ccco3)no1)CC2 — higher, 54.4%
- CCCn1nc2c(cc1=O)CN(Cc1c(C)noc1C)CC2 — lower, 2.69%
- CCCn1nc2c(cc1=O)CN(Cc1nc(-c3ccco3)no1)CC2 — lower, 20.8%
- Cc1cc(CN2CCc3nn(C(C)C)c(=O)cc3C2)no1 — lower, 35.1%
- CCn1nc2c(cc1=O)CN(Cc1nc(-c3ccco3)no1)CC2 — lower, 35.9%
- CCN(Cc1nc(COC)no1)C(=O)CCNC(=O)c1ccccc1F — higher, 58.1%
- CCN(CC1CCCCO1)C(=O)CCNC(=O)c1ccccc1F (centres undefined) — lower, 28.5%
- CC(C)Cc1noc(CN(C)C(=O)CCNC(=O)c2ccccc2F)n1 — higher, 51.5%
- CCN(CC1CCOCC1)C(=O)CCNC(=O)c1ccccc1F — lower, 32.2%
- Cc1nc(CCN(C)C(=O)CCNC(=O)c2ccccc2F)no1 — lower, 43.9%
- CC(C)c1nc(CN(C)C(=O)CCNC(=O)c2ccccc2F)no1 — lower, 12.4%
- CC(C)CCNC(=O)C1CCN(c2ccc3nnc(C(C)C)n3n2)CC1 — lower, 21%
- O=S(=O)(NCC1(c2cccs2)CCOCC1)c1cccnc1 — lower, -115%
- NCc1cccc(NC(=O)CCN2CCOCC2)c1 — lower, -5.1%
- OCCC[C@@H]1CN(c2ncc(Cl)cc2Cl)CC[C@@H]1N1CCOCC1 — lower, 1.93%
- O=C(NCc1cn2c(n1)CN(Cc1cccnc1)CC2)C1CCC1 — lower, 26.3%
- c1ccc(-c2cc(CNCCCC3CCOC3)c3nnnn3c2)cc1 (centres undefined) — higher, 74.9%
- c1ccc(-c2cc(CNCCCN3CCCCC3)c3nnnn3c2)cc1 — lower, -38.2%
- c1ccc(-c2cc(CNCCN3CCOCC3)c3nnnn3c2)cc1 — lower, 5.11%
- Cc1cnn(CC2CCN(CC(O)COc3ccccc3)CC2)c1 (centres undefined) — lower, 14.5%
- Cc1cnn(CC2CCN(CC(O)Cn3cccn3)CC2)c1 (centres undefined) — higher, 68.5%
- Cc1cnn(CC2CCN(CC(O)COc3ccc(F)cc3)CC2)c1 (centres undefined) — higher, 56.1%
- Cc1ccc(OCC(O)CN2CCC(Cn3cc(C)cn3)CC2)cc1 (centres undefined) — lower, 33.3%
- Cc1cc(C)n(CC2CCN(CC(O)Cn3cccn3)CC2)n1 (centres undefined) — lower, -12.2%
- Cc1cnn(CC2CCN(CC(O)c3ccccc3F)CC2)c1 (centres undefined) — lower, -30.8%
- Cc1cnn(CC2CCN(CC(O)CN3CCC(C)CC3)CC2)c1 (centres undefined) — lower, 30.4%
- Cc1cnn(CC2CCN(CC(O)c3ccccc3)CC2)c1 (centres undefined) — lower, 33%
- Cc1cnn(CC2CCN(CC(O)c3ccccc3Cl)CC2)c1 (centres undefined) — higher, 57.2%
- CCC(CC)S(=O)(=O)NC(=O)c1ccc2c(c1)ncn2C — lower, 5.11%
- NC(=O)C1CCN(C(=O)NCCOc2ccc3c(c2)OCO3)C1 (centres undefined) — lower, -69.3%
- CCCc1noc(CN2CCCCC2Cn2cncn2)n1 (centres undefined) — lower, 27.2%
- CN1CCN(CCO)C(=O)C12CCN(Cc1ccsc1)CC2 — lower, 18.2%
- CN(C)CC(=O)N1CC(c2nn(C)c3nccnc23)C1 — lower, -0.902%
- NC(=O)CC1CCN(c2cncc(OCc3ccccc3)n2)CC1 — lower, 12.4%
- c1ccc(COC2CCN(c3cncc(-n4cccn4)n3)CC2)cc1 — higher, 53.5%
- O=C(c1ccccc1)C1CCN(c2cncc(-n3cccn3)n2)CC1 — higher, 74.8%
- c1ccc(C2CCCN(c3cncc(-n4cccn4)n3)CC2)cc1 (centres undefined) — higher, 90.2%
- O=C(c1ccc(-n2cccn2)nc1)N1CCCC(c2cnccn2)C1 (centres undefined) — lower, -50.3%
- Cn1cnnc1C1CCN(c2cncc(-n3cccn3)n2)CC1 — lower, -8.19%
- N#Cc1cccnc1N1CCC(OCc2ccccc2)CC1 — lower, 18.9%
- NC(=O)C1CCN(c2cncc(-n3cccn3)n2)CC1 — lower, 48.3%
- c1ccc(C2CCN(c3cncc(-n4cccn4)n3)CC2)cc1 — higher, 85.1%
- CN(C)C(=O)C1CCN(c2cncc(-n3cccn3)n2)CC1 — lower, 41.4%
- Nc1cccnc1N1CCC(c2ccccc2)CC1 — lower, 6.29%
- c1cc(C2CCN(c3cnccn3)CC2)ccn1 — lower, 18.4%
- Cc1nc(CN2C[C@@H]3CN(C(=O)c4cccn4C)C[C@@H]3C2=O)cs1 — lower, 39.8%
- Cc1ccc2nc(C3CCCN(CC(C)C)C3)nc(O)c2c1 (centres undefined) — lower, 13.5%
- CCc1n[nH]c(C2CN(C(=O)c3nc(C)n4ccccc34)CCO2)n1 (centres undefined) — lower, 17.8%
- Cc1nc2cc(C(=O)N3CCCC(n4ccnc4)C3)ccc2n1C (centres undefined) — lower, 33.3%
- O=C(NCc1ccc(F)cc1)N1CCN(CC(O)C2CC2)CC1 (centres undefined) — lower, 30.8%
- Cc1ccc(S(=O)(=O)NCC2COCc3c(C)nnn3C2)cc1F (centres undefined) — lower, 24.5%
- c1ccc(N2CCC(c3ccncc3)CC2)cc1 — higher, 65.2%
- c1cncc(N2CCC(c3ccncc3)CC2)c1 — lower, 26.221%
- c1cc(C2CCN(c3cncnc3)CC2)ccn1 — lower, 39.6%
- Cc1nc(C2CCCN(C(=O)c3ccc(OCC4CC4)nc3)C2)no1 (centres undefined) — lower, 8.64%
- O[C@H]1COCCN(Cc2cccc(C(F)(F)F)c2)C1 — lower, -4.82%
- NC(=O)CN(C(=O)Cc1cccc(C(F)(F)F)c1)C1CCCC1 — lower, -23.1%
- CC(O)(CN1CCC(O)CC1)c1cccc(C(F)(F)F)c1 (centres undefined) — lower, -37.7%
- O=C1C(N2CC[C@@H](O)C2)CCCN1Cc1cccc(C(F)(F)F)c1 (some centres undefined) — higher, 77.8%
- O[C@H]1CN(Cc2cccc(C(F)(F)F)c2)CC[C@@]12CCCO2 — lower, 37.6%
- O=C1C(N2CCOCC2)CCCN1Cc1cccc(C(F)(F)F)c1 (centres undefined) — higher, 50.8%
- NC1CCCN(Cc2cccc(C(F)(F)F)c2)C1=O (centres undefined) — higher, 57.2%
- FC(F)(F)c1ccnc(N2CCCC(N3CCOCC3)C2)c1 (centres undefined) — lower, 40.5%
- O=c1n(Cc2cccc(C(F)(F)F)c2)nc2ncccn12 — lower, -39.3%
- CC(C)NC(=O)N1CC[C@@H]2CN(Cc3ccccc3)S(=O)(=O)[C@@H]2CC1 — lower, 31.8%
- O=c1[nH]cnc2c1CCN(S(=O)(=O)c1cccc(OC(F)(F)F)c1)C2 — lower, -23.7%
- COCCN1C[C@H](OCc2csc(C)n2)[C@H]2COC[C@H]21 — lower, -41.4%
- CCC(C)N(Cc1sccc1C)C(=O)c1cc(N)ccn1 (centres undefined) — lower, 43.9%
- Cc1ccccc1-c1cncc(C2CCN(C(C)C)CC2)n1 — lower, 32.8%
- Cc1ccccc1-c1cncc(C2CCN(C)CC2)n1 — lower, 38.1%
- Cc1ccccc1-c1cncc(C2CCN(C3CCOCC3)CC2)n1 — higher, 64.1%
- COc1cccc(-n2nnc(C(=O)N3CCCC(C)C3)c2C)c1 (centres undefined) — lower, -60.35%
- COc1cccc(-n2nnc(C(=O)N3CCN(C)CC3C)c2C)c1 (centres undefined) — higher, 68.3%
- COc1cccc(-n2nnc(C(=O)N3CCCC3)c2C)c1 — lower, 2.26%
- Cc1nc(C)c(CN2CCC(N(C)Cc3nnc(C4CC4)o3)C2)s1 (centres undefined) — lower, -21.9%
- CC(C)(C)c1nc(CNc2cc3c(cc2Cl)NC(=O)CO3)no1 — lower, 5.91%
- Cc1ccc(CNc2cc3c(cc2Cl)NC(=O)CO3)cc1C — higher, 56%
- Cc1noc(CNc2cc3c(cc2Cl)NC(=O)CO3)n1 — lower, 3.13%
- O=C(NCc1nnc2n1CCC2)c1cccc(Br)c1 — lower, -57.5%
- Cc1csc(C2(NCc3nc(-c4ccco4)oc3C)CCCC2)n1 — higher, 64.5%
- Cc1csc(C2(NCc3nnc(-c4ccco4)o3)CCCC2)n1 — lower, 32.9%
- Cc1csc(C2(NCc3nc(-c4ccco4)no3)CCCC2)n1 — higher, 62%
- Cc1csc(C2(NCC(O)COC(C)C)CCCC2)n1 (centres undefined) — lower, 9.41%
- Cc1csc(C2(NCc3ccc(OCC(F)F)cc3)CCCC2)n1 — lower, 14.5%
- Cc1csc(C2(NCc3csc(C4CC4)n3)CCCC2)n1 — lower, 24.2%
- COCCNC(=O)N1CCN(C(=O)c2nsc3ccc(C)cc23)CC1 — lower, -32.1%
- Cc1ccc(OCC(=O)N2CCCC(n3nc(C)nc3C)C2)cc1 (centres undefined) — lower, 25.1%
- CN(CCCN1CCCCCC1)C(=O)c1ccccc1NCC(=O)O — lower, 14.9%
- c1ccc(-c2nnc(CN3CCCC(Cn4cncn4)C3)o2)cc1 (centres undefined) — lower, 9.31%
- CCOc1ccc(C#N)cc1NCC(=O)OC — lower, -38.7%
- CCOc1ccc(C(F)(F)F)cc1NC(=O)N1CCC(C(N)=O)CC1 — lower, -3.21%
- CCCNC(=O)CNc1cc(C#N)ccc1OCC — higher, 60.5%
- CCOc1c(Cl)cccc1NCc1cc(C)on1 — lower, -10.2%
- CCOc1ccc(C#N)cc1NCC(=O)NC(=O)NC — lower, 2.3%
- CCNC(=O)NC(=O)CNc1cc(C#N)ccc1OCC — lower, -9.76%
- CCOc1ccc(C#N)cc1NCc1cc(C)on1 — higher, 51.7%
- CCOc1ccc(C(F)(F)F)cc1NC(=O)NCc1noc(C)n1 — lower, -15%
- CCOc1ccc(OCC)c(NCc2cc(C)on2)c1 — higher, 71.2%
- COc1ccc(Cl)cc1NCc1cc(C)on1 — lower, 11.783%
- CCOc1ccc(C#N)cc1NCC(=O)Nc1cc(C)no1 — lower, 7.7%
- CCOc1ccc(C(F)(F)F)cc1NCc1nc(C)c(C)o1 — higher, 65.6%
- CCN(Cc1cccc(C)c1)Cc1nc2c(cnn2C)c(=O)[nH]1 — higher, 49.1%
- Cc1cc(N2CCN(Cc3cn(C)nc3C)CC2)cc(C2CCNC2)n1 (centres undefined) — lower, 18.225%
- Cc1ccc(NC2CCN(C(=O)c3cccnc3N(C)C)CC2)nn1 — lower, 21.6%
- CN(C)[C@@H]1CCN(c2ncc(F)cn2)[C@H]1Cc1cccnc1 — lower, 9.72%
- Cc1cc(C)n(CC2CN(Cc3ccc(C(N)=O)cc3)CCO2)n1 (centres undefined) — lower, 46.1%
